Screens: PubChem BioAssay, National Center for Advancing Translational Sciences (NCATS)
Shown are actives, neighbours in structure and some others; about 2.9% of the full set was active somewhere.
Nrf2 block: Nrf2 qHTS screen for inhibitors; A549 ARE-Fluc reporter, luciferase luminescence, 18-24 h; Potency, µM (series often up to 46 µM), usual class: inhibitors; 360,000 compounds, 2.1% hits; AID 504444, 2011; also: nearly all actives have a fitted effect of over 60% in size
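A549 ARE_Fluc cells (5000/well, 5% FBS OPTI-MEM) pre-incubated 2 h, then treated with compounds 18-24 h at 37C/5% CO2 in concentration-response. CellTiter-Fluor viability read first; BugLite luciferase luminescence after 15 min at room temperature gives Nrf2 activity.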
Nrf2 ARE act: qHTS of Nrf2 Activators | AREc32 ARE-luciferase reporter (MCF7-derived line), luminescence, 24 h | Potency, µM (series often up to 46.1 µM), usual class: activators | 410,000 compounds, 0.31% hits; also: nearly all actives have a fitted effect of over 65% in size
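Steps: seed AREc32_Fluc cells (1000/well, 5% FBS OPTI-MEM); incubate overnight at 37 deg C; add 23 nL compound; incubate 24 hr; add Steady-Glo; hold 30 min RT; read luminescence.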
ATXN2 expr inh: Primary qHTS for Inhibitors of ATXN expression | HEK-293 ATXN2-luciferase reporter, luminescence, 24 h | Potency, µM (series often up to 57 µM), usual class: inhibitors | 360,000 compounds, 0.72% hits | AID 1745845, 2022; also: nearly all actives have a fitted effect of over 55% in size
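ATXN2-luciferase reporter cells (luciferase flanked by upstream and downstream ATXN2 gene portions) were treated 24 h at 37 °C with compounds at up to 57 uM. SteadyGlo luminescence gave expression; GF-AFC fluorescence gave viability.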
ATXN viability: Viability Counterscreen for Primary qHTS for Inhibitors of ATXN expression | 400,000 compounds, 0.49% hits | Potency, µM (doses to about 56.7 µM), most hits filed as cytotoxic | S2 cells (HEK-293 line with an ATXN2-luciferase reporter) viability, CellTiter-Fluor protease fluorescence, 24 h | AID 651635, 2014; also: nearly all actives have a fitted effect of over 40% in size
A549 viability: Nrf2 qHTS screen for inhibitors: counterscreen for cytotoxicity. A549 ARE-Fluc cells, CellTiter-Fluor viability, 18-24 h. Potency, µM (doses to about 46 µM), hits mostly inhibitors. 390,000 compounds, 0.16% hits. AID 504648, 2011
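A549 ARE-Fluc cells in 5% FBS OPTI-MEM, 5000 cells/well, rested 2 h then exposed to compounds in concentration-response for 18-24 h at 37 °C. Viability by CellTiter-Fluor fluorescence (Ex 405/Em 525) after 30 min; luciferase luminescence (BugLite, 15 min, RT) read afterwards.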
Large screens that a line does not name were inactive; ! = repeats disagree. Calls follow the shape of the dose curve; as a rule, active = well fitted curve in the direction sought with a large enough effect; inconclusive = small, poorly fitted or top-dose-only effect, or another doubt; inactive = no such curve, though single readings can be large; an effect the other way counts as inactive or inconclusive.

CCCC1=Nc2cc(C(=O)NCCCOCC)ccc2Sc2ccccc21	ATXN viability inconclusive, A549 viability inconclusive
CCCC(NC(=S)NCC1CCCO1)C12CC3CC(CC(C3)C1)C2 (stereo not drawn)	Nrf2 block 15µM (no result: ATXN2 expr inh)
COc1cc(OC)nc(Nc2nc(C(N)Cc3ccc(Cl)cc3)cs2)n1 (stereo not drawn)	ATXN2 expr inh 31.6µM (no result: Nrf2 block, ATXN viability, A549 viability)
CC1CC2=C(NC(=S)NC2c2ccccc2F)/C(=C/c2ccccc2F)C1 (stereo not drawn)	none
CCC(C)NS(=O)(=O)c1ccc(S(=O)(=O)N2CCCC3(CCCCC3)C2)cc1 (stereo not drawn)	Nrf2 block 21µM
Cc1cccc(N2CCN(C(=O)CSCc3c(C)noc3C)CC2)c1C	Nrf2 block 1.8µM
CCOC(=O)C1CCCN(C(=O)c2cccc(Cl)c2)CC1 (stereo not drawn)	none (no result: Nrf2 block, A549 viability)
Cc1nnsc1S(=O)c1ccc(Cl)c(Cl)c1 (stereo not drawn)	Nrf2 ARE act 11µM (no result: ATXN2 expr inh)
Cc1ccccc1NC(=O)N1CCCC(c2nc(-c3ccc(F)cc3)no2)C1 (stereo not drawn)	none
Clc1ccc2c(c1)C1OCCC1C(c1ccco1)N2 (stereo not drawn)	Nrf2 ARE act 5.62µM, ATXN viability inconclusive
O=C(Cc1ccc(F)cc1)NCCc1csc(-c2cccc(F)c2)n1	none (no result: Nrf2 block)
CCSc1ccc2cc(OC)ccc2[n+]1CC	Nrf2 block 16.4µM
CN(c1ccccc1)S(=O)(=O)c1cccc(NC(=O)C2=NN(c3ccccc3)C(=O)CC2)c1	Nrf2 block 20.6µM, ATXN viability inconclusive (no result: ATXN2 expr inh)
Cc1cc(OCc2cc(C(=O)N3CCN(C)C(=O)[C@@H]3C)no2)cc(C)c1Cl	Nrf2 block 21µM, ATXN2 expr inh inconclusive
O=C(Cn1[nH]c(=O)c2ccccc2c1=O)NCCN1C(=O)S/C(=C\c2ccccc2)C1=O	Nrf2 block inconclusive, Nrf2 ARE act 12.6µM
Cc1cccc(NC(=O)CSc2nc3ccccc3c3nc(CCc4c(C)n[nH]c4C)nn23)c1	Nrf2 block 10µM, ATXN2 expr inh 32µM!, ATXN viability 16µM, A549 viability inconclusive
CCCc1ccc(S(=O)(=O)N2CCN(C(C)C(=O)NCc3ccc(OC)cc3)CC2)cc1 (stereo not drawn)	Nrf2 block 16µM, A549 viability inconclusive
O=C(Nc1ccc(F)cc1)OCCN1CCN(Cc2ccccc2)CCC1=O	none
Cc1ccc(Nc2nc(Nc3ccc(C)cc3)nc(SC3=NCCS3)n2)cc1	Nrf2 block inconclusive, ATXN viability inconclusive
COCCCNc1nc2ccccc2nc1NS(=O)(=O)c1ccc(Cl)cc1	none (no result: ATXN2 expr inh)
CCNc1ccc(Br)cc(C(=O)/C=C/c2ccccc2Cl)c1=O	Nrf2 block inconclusive, Nrf2 ARE act inconclusive, ATXN2 expr inh 20µM, ATXN viability inconclusive, A549 viability inconclusive
CCN1C(=O)/C(=C2/C=Cc3ccccc3N2CC)SC1=S	Nrf2 ARE act inconclusive, ATXN viability inconclusive, A549 viability inconclusive (no result: ATXN2 expr inh)
COc1ccc(-c2noc(CN(C)C(=O)CCCN3C(=O)[C@H]4CC=CC[C@H]4C3=O)n2)cc1	none (no result: Nrf2 block, ATXN2 expr inh, A549 viability)
C[C@H](CO)N1C[C@H](C)[C@@H](CN(C)Cc2ccc(Cl)c(Cl)c2)Oc2c(NC(=O)C3CC3)cccc2C1=O	Nrf2 block inconclusive, ATXN2 expr inh inconclusive, A549 viability inconclusive (no result: ATXN viability)
O=C(NC1CCS(=O)(=O)C1)c1cn(-c2ccccc2)nc1-c1ccccc1 (stereo not drawn)	none
Oc1ccc(Br)cc1-c1cc(-c2ccco2)[nH]n1	Nrf2 ARE act 3.55µM (no result: Nrf2 block)
COc1ccc(C(=O)NCC(C)CN(C)C)cc1 (stereo not drawn)	none (no result: Nrf2 block)
Cc1ccc([C@H]2C[C@H](O)[C@@H](n3cc(-c4ccc(F)cc4)nn3)CN2Cc2cccs2)cc1	ATXN2 expr inh inconclusive, ATXN viability inconclusive (no result: Nrf2 block, A549 viability)
Cc1cccc(-c2cc3nc4c(c(N5CCCC(O)C5)n3n2)CCC4)c1 (stereo not drawn)	Nrf2 block inconclusive
Cc1ccc2oc(/N=C(\N)NC(=O)C(C)(C)C)nc2c1	Nrf2 block 13µM
CCC(C)N(C(=O)COC(=O)c1nc2nc(C)cc(C)n2n1)C1CCS(=O)(=O)C1 (stereo not drawn)	none
COC(=O)c1cccc(NC(=O)NC(=O)c2ccc(Cl)cc2)c1	Nrf2 block 10.3µM, ATXN2 expr inh inconclusive, ATXN viability inconclusive
COc1ccc(CN2CC[C@H]3C=CC[C@@H](C(=O)Nc4ccc(Cl)c(C(F)(F)F)c4)[C@H]3C2=O)cc1OC	ATXN viability inconclusive
CC(=O)Nc1ccc2nc(NS(=O)(=O)c3ccc(C)cc3)sc2c1	none
Cc1csc2c(N3CCN(C(=O)Nc4ccc(OC(F)(F)F)cc4)CC3)ncnc12	Nrf2 block 21µM
